The list is not random: actives were taken first. Their share in the collection is about 6.9%.
PLK1 PBD block: blocks phosphopeptide binding to human PLK1 polo-box domain; P53350; Plk1 PBD binding of FITC phosphopeptide, fluorescence polarization; Potency, µM, hits mostly inhibitors; actives 2.8% (n = 360,000); further: series mostly up to about 57 µM; nearly all actives have a fitted effect of over 65% in size
BAZ2B inh: inhibitors of human BAZ2B bromodomain. AlphaScreen BAZ2B-H3K14Ac peptide displacement. actives 4.4% (n = 360,000). AID 504333. Q9UIF8. Potency, µM (highest dose often 114 µM), usual class: inhibitors; further: nearly all actives have a fitted effect of over 60% in size
Target sequence (Q9UIF8 whole entry, looked up): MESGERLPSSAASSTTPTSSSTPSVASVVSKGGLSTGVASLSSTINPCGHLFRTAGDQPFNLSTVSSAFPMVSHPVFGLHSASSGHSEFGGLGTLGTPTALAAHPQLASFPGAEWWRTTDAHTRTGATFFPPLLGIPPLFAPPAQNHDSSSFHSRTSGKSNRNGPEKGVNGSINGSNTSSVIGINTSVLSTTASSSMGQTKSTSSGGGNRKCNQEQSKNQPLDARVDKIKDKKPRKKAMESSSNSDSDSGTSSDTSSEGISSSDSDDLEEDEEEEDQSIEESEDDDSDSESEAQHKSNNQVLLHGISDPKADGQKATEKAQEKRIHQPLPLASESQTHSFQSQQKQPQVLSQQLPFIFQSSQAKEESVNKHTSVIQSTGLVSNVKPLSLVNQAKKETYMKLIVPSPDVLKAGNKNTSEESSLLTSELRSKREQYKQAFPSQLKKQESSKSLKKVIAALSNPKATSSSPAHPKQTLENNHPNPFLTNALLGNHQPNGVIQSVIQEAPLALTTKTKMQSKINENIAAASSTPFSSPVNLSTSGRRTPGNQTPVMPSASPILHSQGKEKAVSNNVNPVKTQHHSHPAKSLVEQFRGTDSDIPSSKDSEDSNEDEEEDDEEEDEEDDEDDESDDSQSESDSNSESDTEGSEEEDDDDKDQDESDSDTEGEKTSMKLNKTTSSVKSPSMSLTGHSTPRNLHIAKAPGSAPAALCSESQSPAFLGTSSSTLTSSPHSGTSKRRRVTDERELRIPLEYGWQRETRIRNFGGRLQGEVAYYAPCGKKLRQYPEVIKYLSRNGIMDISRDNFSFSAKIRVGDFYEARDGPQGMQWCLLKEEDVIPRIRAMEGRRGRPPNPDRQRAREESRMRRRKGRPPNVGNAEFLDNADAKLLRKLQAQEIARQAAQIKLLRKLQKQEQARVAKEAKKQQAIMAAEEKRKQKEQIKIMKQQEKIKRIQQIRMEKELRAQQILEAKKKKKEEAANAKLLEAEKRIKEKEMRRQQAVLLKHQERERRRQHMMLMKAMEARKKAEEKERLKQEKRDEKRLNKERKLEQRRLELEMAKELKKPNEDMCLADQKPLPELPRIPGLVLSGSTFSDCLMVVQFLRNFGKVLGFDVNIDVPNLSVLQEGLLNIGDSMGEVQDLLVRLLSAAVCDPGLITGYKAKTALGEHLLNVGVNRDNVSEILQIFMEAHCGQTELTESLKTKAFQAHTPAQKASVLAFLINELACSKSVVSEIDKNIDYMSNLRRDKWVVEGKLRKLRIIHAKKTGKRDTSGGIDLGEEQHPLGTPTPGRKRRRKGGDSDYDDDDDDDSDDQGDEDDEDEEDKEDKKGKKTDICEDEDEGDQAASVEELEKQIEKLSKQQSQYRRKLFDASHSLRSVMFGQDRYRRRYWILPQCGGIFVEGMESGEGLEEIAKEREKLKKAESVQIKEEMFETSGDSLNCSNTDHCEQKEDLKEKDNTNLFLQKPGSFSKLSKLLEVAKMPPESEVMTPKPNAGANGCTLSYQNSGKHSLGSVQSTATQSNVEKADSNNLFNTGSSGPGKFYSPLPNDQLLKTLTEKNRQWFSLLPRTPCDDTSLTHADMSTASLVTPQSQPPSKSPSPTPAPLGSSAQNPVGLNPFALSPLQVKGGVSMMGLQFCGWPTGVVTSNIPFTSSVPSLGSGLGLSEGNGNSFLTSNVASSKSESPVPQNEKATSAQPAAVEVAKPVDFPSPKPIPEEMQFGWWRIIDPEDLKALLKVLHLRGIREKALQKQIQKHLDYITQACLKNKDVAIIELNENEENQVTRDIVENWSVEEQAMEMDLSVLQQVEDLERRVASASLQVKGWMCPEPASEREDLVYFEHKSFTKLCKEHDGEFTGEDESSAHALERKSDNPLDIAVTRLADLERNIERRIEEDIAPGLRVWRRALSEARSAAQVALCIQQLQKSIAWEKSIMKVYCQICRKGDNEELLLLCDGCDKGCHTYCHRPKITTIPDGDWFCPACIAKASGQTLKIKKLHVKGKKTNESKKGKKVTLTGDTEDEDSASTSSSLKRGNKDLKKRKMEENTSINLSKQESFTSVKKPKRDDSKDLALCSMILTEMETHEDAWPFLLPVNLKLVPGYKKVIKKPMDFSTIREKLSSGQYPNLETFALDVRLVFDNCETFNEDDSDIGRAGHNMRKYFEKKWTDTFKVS
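Complex of BAZ2B and biotin-H3K14Ac (50 nM apiece) forms over 30 min at RT, then faces library compounds up to 110 uM for another 30 min; AlphaScreen beads added, 20 min dark incubation, luminescence read.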
JMJD2A Tudor inh: JMJD2A Tudor domain (human) inhibition | AlphaScreen JMJD2A-Tudor / H3K4me3 peptide binding | actives 4.4% (n = 390,000) | O75164 | Potency, µM (top dose mostly 114 µM), most hits filed as inhibitors; further: nearly all actives have a fitted effect of over 50% in size
L3MBTL1 inh: inhibitors of human L3MBTL1; AlphaScreen L3MBTL1–H3K9me1 peptide binding; Potency, µM (doses to about 57.1 µM), most hits filed as inhibitors; actives 0.66% (n = 230,000); AID 485360; further: nearly all actives have a fitted effect of over 60% in size
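AlphaScreen assay: L3MBTL1 (50 nM final) was preincubated 30 min at room temperature with biotinylated H3(1-15)K9me1 peptide (75 nM final), then 30 min with library compounds; streptavidin donor and nickel chelate acceptor beads (10 ug/mL final) added, 30 min dark.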
HP1b binding inh: blocks HP1-beta chromodomain binding to methylated histone tails; P83916; Potency, µM (doses to about 114 µM), actives largely listed as inhibitors; actives 0.56% (n = 390,000); AID 540317; AlphaScreen HP1-beta / biotin-H3K9me3 peptide binding; further: nearly all actives have a fitted effect of over 70% in size
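AlphaScreen: HP1-beta (50 nM) preformed 30 min with biotin-H3(1-18)K9me3 peptide (50 nM) in PBS pH 7.4, 0.01% Tween-20. Compound added for 30 min at RT, then streptavidin donor/nickel chelate acceptor beads (10 ug/mL) for 30 min.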
VDR inhibitor: vitamin D3 receptor (human) inhibition. P11473. VDR-SRC2-3 peptide fluorescence polarization, 2 h. Potency, µM, hits mostly inhibitors. actives 0.93% (n = 400,000)
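Signal is fluorescence polarization, reporting how far test compounds block the interaction of VDR with the SRC2-3 coregulator peptide after a 2 h room-temperature incubation.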
A number is an active result; [ ] = another dose, or the depositor's remark. The call rests on the fitted dose curve; in most records, active means well fitted curve in the direction sought with a large enough effect; inconclusive means small, poorly fitted or top-dose-only effect, or another doubt; inactive means no such curve, though single readings can be large; an effect the other way counts as inactive or inconclusive.

`O=C(Nc1cccc(-c2nc3ccccc3[nH]2)c1)c1c(F)cccc1F` gave BAZ2B inh inactive, JMJD2A Tudor inh inactive, HP1b binding inh inactive and VDR inhibitor inactive.
Screening COc1ccc(-n2nc(C(=O)Nc3cccc(C)n3)c3c4ccccc4n(C)c3c2=O)cc1 returned JMJD2A Tudor inh inactive, HP1b binding inh inactive and VDR inhibitor inactive.
`Cc1ccc(-c2cc(C(=O)NCc3ccccn3)c3ccccc3n2)cc1C` gave PLK1 PBD block 23.8µM, BAZ2B inh inactive, JMJD2A Tudor inh inconclusive, L3MBTL1 inh inactive, HP1b binding inh inactive and VDR inhibitor inconclusive.
CCOC(=O)c1c(NC(=O)c2cc3ccccc3c(=O)o2)sc2c1CCCC2 was read as BAZ2B inh inconclusive, JMJD2A Tudor inh inactive, HP1b binding inh inactive and VDR inhibitor inactive.
Screening COc1ccc(OCC(=O)Nc2c(C(=O)N(CCN(C)C)Cc3ccco3)oc3ccccc23)cc1 returned PLK1 PBD block inactive, BAZ2B inh 71µM, JMJD2A Tudor inh inconclusive, HP1b binding inh inconclusive and VDR inhibitor inactive.
For COc1cc(NC(c2ccccc2)c2ccccc2)cc(OC)c1OC the results were PLK1 PBD block inactive, BAZ2B inh 45µM, JMJD2A Tudor inh inactive, L3MBTL1 inh inactive, HP1b binding inh inactive and VDR inhibitor inactive.
`S=c1[nH]c2ccccc2n2c(=S)[nH]nc12` gave PLK1 PBD block inactive, BAZ2B inh 50.1µM, JMJD2A Tudor inh 22.4µM, HP1b binding inh inactive and VDR inhibitor inactive.
For Cn1c(Cc2ccccc2)n[nH]c1=S the results were PLK1 PBD block inactive, BAZ2B inh inactive, JMJD2A Tudor inh 28µM, L3MBTL1 inh inactive, HP1b binding inh inactive and VDR inhibitor inactive.
For COc1ccc(C2C=C(c3ccccc3)Nc3nc(NC(=O)/C=C/c4ccccc4)nn32)cc1 (stereo unspecified) the results were BAZ2B inh inactive, JMJD2A Tudor inh inactive, HP1b binding inh inactive and VDR inhibitor inactive.
For O=[N+]([O-])c1ccc(N2CCN(c3ccc(F)cc3)CC2)cc1 the results were PLK1 PBD block inactive, BAZ2B inh inactive, JMJD2A Tudor inh inactive, HP1b binding inh inactive and VDR inhibitor inactive.
Screening COc1ccc(S(=O)(=O)N2CCN(c3ccc(F)cc3)CC2)cc1OC returned PLK1 PBD block inactive, BAZ2B inh inconclusive, JMJD2A Tudor inh inactive, L3MBTL1 inh inactive, HP1b binding inh inactive and VDR inhibitor inactive.
Screening CCC(C)NCCCCOc1ccc(C)cc1[N+](=O)[O-] (stereo unspecified) returned PLK1 PBD block inactive, BAZ2B inh 44.7µM, JMJD2A Tudor inh 3.55µM, L3MBTL1 inh inactive, HP1b binding inh inconclusive and VDR inhibitor inactive.
For COc1ccc(-c2cc(-c3cc(C)ccc3O)[nH]n2)cc1 the results were PLK1 PBD block inactive, BAZ2B inh inactive, JMJD2A Tudor inh inactive, L3MBTL1 inh inactive, HP1b binding inh inactive and VDR inhibitor inactive.
Screening COc1cc2c(cc1OC)-c1cc(NCc3ccccn3)nc(=O)n1CC2 returned PLK1 PBD block inactive, BAZ2B inh 28µM, JMJD2A Tudor inh inactive[11.4 µM], L3MBTL1 inh inconclusive, HP1b binding inh inactive and VDR inhibitor inactive.
For Cc1ccc(NNC(=O)Nc2ccc(Cl)cc2)nn1 the results were PLK1 PBD block 5.97µM, BAZ2B inh inactive, JMJD2A Tudor inh 79.4µM, HP1b binding inh inconclusive and VDR inhibitor 17.8µM.
For Nc1nc(Cl)nc2ncn(Cc3ccccc3)c12 the results were PLK1 PBD block inactive, BAZ2B inh inactive, JMJD2A Tudor inh inactive, L3MBTL1 inh inactive, HP1b binding inh inactive and VDR inhibitor inactive.
COc1ccc(/C=C/C(=O)c2c(O)cc(C)oc2=O)c(OC)c1 was read as PLK1 PBD block inactive, BAZ2B inh inconclusive, JMJD2A Tudor inh inconclusive, L3MBTL1 inh inactive, HP1b binding inh inactive and VDR inhibitor inactive.
`CCCN(CCC)CCNC(=O)c1cc2c(=O)n(C)c3ccccc3c2n1C` gave PLK1 PBD block 19µM, BAZ2B inh inactive, JMJD2A Tudor inh 35µM, L3MBTL1 inh inactive, HP1b binding inh inactive and VDR inhibitor inactive.
`O=C(O)c1ccc(NC2=C(Cl)C(=O)c3ccccc3C2=O)cc1` gave PLK1 PBD block 5.3µM, BAZ2B inh 50µM, JMJD2A Tudor inh inconclusive, L3MBTL1 inh inconclusive, HP1b binding inh inactive and VDR inhibitor inconclusive.
For N#CCCN1CCN(C(=S)c2ccc(-c3cccc(Cl)c3)o2)CC1 the results were PLK1 PBD block inactive, BAZ2B inh 35.5µM, JMJD2A Tudor inh 35.5µM, L3MBTL1 inh inactive, HP1b binding inh inconclusive and VDR inhibitor inactive.
CC(C)Oc1ccc(CNC(=O)c2cc3cccc4c3n2CC(C)S4)cc1 (stereo unspecified) was read as BAZ2B inh inactive, JMJD2A Tudor inh inactive, HP1b binding inh inactive and VDR inhibitor inactive.
`O=C(/C=C/c1ccccc1)c1ccc(O[C@H]2OC(CO)C(O)C(O)C2O)cc1O` (stereo partly specified) gave VDR inhibitor 16µM.
For CC(C)c1nc2sc3c(=O)[nH]c(=S)[nH]c3c2c2c1CCCC2 the results were PLK1 PBD block 23.8µM, BAZ2B inh inconclusive, JMJD2A Tudor inh inconclusive, L3MBTL1 inh inactive, HP1b binding inh inactive and VDR inhibitor 70.8µM.
`CCCCNC(=S)N1CCN(CC)CC1` gave PLK1 PBD block inactive, BAZ2B inh 50µM, JMJD2A Tudor inh 45µM, L3MBTL1 inh inactive, HP1b binding inh inconclusive and VDR inhibitor inactive.
Cc1nnc(-c2ccc(N3CCCCCC3)c([N+](=O)[O-])c2)o1 was read as PLK1 PBD block inactive, BAZ2B inh inconclusive, JMJD2A Tudor inh inconclusive, L3MBTL1 inh inactive, HP1b binding inh inactive and VDR inhibitor inactive.
`Cc1ccc(NC(=O)CSc2nc(=O)n(CCN3CCOCC3)c3c2CCC3)cc1Cl` gave BAZ2B inh inactive, JMJD2A Tudor inh inactive, HP1b binding inh inactive and VDR inhibitor inactive.
Cc1ccc(C2C(C=Nc3c(C)n(C)n(-c4ccccc4)c3=O)=C(c3ccccc3)Oc3ccccc32)cc1 (stereo unspecified) was read as PLK1 PBD block 21µM, BAZ2B inh inactive, JMJD2A Tudor inh inactive[11.4 µM], L3MBTL1 inh inactive, HP1b binding inh inconclusive and VDR inhibitor inactive.
Cc1c(C(=O)N(Cc2ccncc2)CC2CCCO2)oc2c(F)cccc12 (stereo unspecified) was read as PLK1 PBD block inactive, BAZ2B inh inactive, JMJD2A Tudor inh inactive, HP1b binding inh inactive and VDR inhibitor inactive.
Screening O=c1c(CN2CCN(c3ccccn3)CC2)coc2ccccc12 returned PLK1 PBD block inactive, BAZ2B inh 79µM, JMJD2A Tudor inh 22µM, L3MBTL1 inh inactive, HP1b binding inh inconclusive and VDR inhibitor inactive.
Nc1nc(=S)c2ncn(C3CCCC3)c2[nH]1 was read as PLK1 PBD block inactive, BAZ2B inh inconclusive, JMJD2A Tudor inh 50µM, L3MBTL1 inh inactive, HP1b binding inh inconclusive and VDR inhibitor inactive.
Screening COCCN1C(=O)/C(=C/c2ccc(Oc3ccc([N+](=O)[O-])cn3)c(OC)c2)SC1=Nc1ccccc1 returned PLK1 PBD block inactive, BAZ2B inh inactive, JMJD2A Tudor inh inconclusive, L3MBTL1 inh inactive, HP1b binding inh inactive and VDR inhibitor inactive.
